Source: PubChem
VP16 counter = counter-screen for ROR gamma inhibitors: Gal4-VP16 reporter | Drosophila S2 Gal4-VP16 UAS-luciferase, luminescence, 20 h | Potency, µM (highest dose often 53.6 µM), without a hit: at the highest dose activity, negative = inhibition, actives largely listed as inhibitors | hit rate 3.5% among 310,000 | AID 2546;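 note: Gal4-VP16 expression switched on by copper sulfate through the metallothionein promoter; % is set by controls: 0 for no effect and ±100 for the full control effect; nearly all actives have a fitted effect of over 50% in size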
MCF10A rereplic = DNA re-replication induction in MCF 10a cells | hit rate 2.9% among 350,000 | MCF 10A DNA re-replication, Hoechst nuclear intensity, 48 h | AID 624296 | Potency, µM (doses to about 46.1 µM), without a hit: top-dose activity, positive = re-replication, most hits filed as activators; note: % of control where 0% means no effect; nearly all actives have a fitted effect of over 50% in size
RORg inh = inhibitors of mouse ROR gamma transcriptional activity | Potency, µM (series often up to 53.6 µM), without a hit: at the highest dose activity change, negative = inhibition, usual class: inhibitors | P51450 | Drosophila S2 Gal4-RORgamma UAS-luciferase reporter, 20 h | AID 2551 | hit rate 5.4% among 310,000; note: % is set by controls: 0 for no effect and ±100 for the full control effect; nearly all actives have a fitted effect of over 60% in size
Target sequence (P51450 whole entry, looked up, the tested form may be a part): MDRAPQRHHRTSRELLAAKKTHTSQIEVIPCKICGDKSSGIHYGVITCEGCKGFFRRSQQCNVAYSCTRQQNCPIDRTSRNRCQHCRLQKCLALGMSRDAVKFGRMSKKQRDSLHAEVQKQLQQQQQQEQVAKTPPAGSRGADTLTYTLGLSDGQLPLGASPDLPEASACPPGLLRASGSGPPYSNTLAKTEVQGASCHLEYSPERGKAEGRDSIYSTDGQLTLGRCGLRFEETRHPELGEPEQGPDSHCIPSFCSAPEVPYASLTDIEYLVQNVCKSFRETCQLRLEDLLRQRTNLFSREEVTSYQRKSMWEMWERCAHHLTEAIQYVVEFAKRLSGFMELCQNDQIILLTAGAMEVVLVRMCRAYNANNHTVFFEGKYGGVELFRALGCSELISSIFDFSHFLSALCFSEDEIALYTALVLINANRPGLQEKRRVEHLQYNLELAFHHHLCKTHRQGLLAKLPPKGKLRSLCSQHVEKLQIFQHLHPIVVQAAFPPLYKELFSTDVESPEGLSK
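Schneider cells (Drosophila), stable Gal4 DBD–ROR gamma + UAS-luc; 1 hr cmpd preincubation; Cu2+ induction 700 uM final; 20 hr ambient; luminescence.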
SW480 rerep = inducers of DNA re-replication in SW480 colon cancer cells. SW480 DNA re-replication, Hoechst DNA content imaging, 48 h. Potency, µM (titrated, usually from 46.1 µM), without a hit: at the top dose re-replication activation, hits mostly activators. hit rate 1.8% among 340,000. AID 624297; note: % of control where 0% means no effect; nearly all actives have a fitted effect of over 55% in size
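250 cells/well; 23 nL cpd via pin tool; 48 hr, 37 C, 5% CO2; Hoechst 40 min; imager read of total nuclear intensity, ex 405/em 500-530 nm.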
ELG1 DNA repair = ELG1-dependent DNA repair inhibition; HEK293T ELG1-luciferase reporter, luminescence, 16 h; DNA damage induced by 5-fluorouridine; Potency, µM (titrated, usually from 46.1 µM), inactives show top-dose activity change, negative = inhibition, usual class: inhibitors; hit rate 2.3% among 330,000; note: % is set by controls: 0 for no effect and ±100 for the full control effect; nearly all actives have a fitted effect of over 55% in size
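Overnight (16 hr) co-exposure of 2,000 cells/well to 5-fluorouridine and compound at 37 °C preceded detection. Luciferase was quantified via ONE-Glo luminescence; loss of signal denotes inhibition.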
* marks the source's active call; other numbers are inactive results; ? = inconclusive; · = no result shown; [ ] = another dose, or the depositor's remark. Hits are enriched below; roughly 10% of the tested compounds scored in any of these assays. Calls come from the whole dose curve; as a rule, active = well fitted curve in the direction sought with a large enough effect; inconclusive = small, poorly fitted or top-dose-only effect, or another doubt; inactive = no such curve, though single readings can be large; an effect the other way counts as inactive or inconclusive. Potency is the fitted concentration of half-maximal effect.

SMILES | VP16 counter | MCF10A rereplic | RORg inh | SW480 rerep | ELG1 DNA repair
CCCCc1cc(=O)oc2cc(C)cc(OC(C)C(=O)NCc3cccnc3)c12 (centres undefined) | 2% | -2% | -27% | -8% | -2%
CCN1CCN(C2=C(NS(=O)(=O)c3ccc(NC(C)=O)cc3)C(=O)c3ccccc3C2=O)CC1 | ? | ? | ? | -1% | -20%
O=C(CCn1c(=O)[nH]c2ccsc2c1=O)N1CCN(c2ccc([N+](=O)[O-])cc2)CC1 | -17% | 24% | ? | -12% | 18µM*
CCn1c(CC(=O)Nc2ccccc2)nnc1SCC(=O)Nc1nnc(C)s1 | -9% | ? | -2% | -234% | 12%
CCCCOc1ccc(S(=O)(=O)NNC(=O)C2Cc3c(ccc4ccccc34)O2)cc1 (centres undefined) | ? | 21µM* | -22% | ? | -5%
COc1cc(/C=N\NC(=O)c2ccc(-c3ccccc3)cc2)cc(OC)c1O | ? | ? | ? | 0% | -13%
CCN(CC)S(=O)(=O)c1ccc(N2CCOCC2)c(NC(=O)c2nn(C)c(=O)c3ccccc23)c1 | · | 1% | · | 2% | ·
O=c1c(N=Nc2ccc(O)cc2)c(-c2ccccc2)[nH]n1-c1ccc([N+](=O)[O-])cc1 | -2% | 1% | -1% | ? | 0%
CCC(CC)C(=O)Nc1nnc(CCc2ccccc2)s1 | 4% | 1% | 0% | -6% | 9%
Oc1ccc(F)c2cccnc12 | 4.5µM* | ? | 2.8µM* | ? | -3%
O=S(=O)(c1ccc(OC(F)(F)F)cc1)N1CCCC(N2CCOCC2)C1 (centres undefined) | -3% | 0% | 2% | ? | 0%
Cc1ccc(NC(=O)CN(C)C(=O)CSc2nnnn2C)cc1 | 5% | -1% | 18% | -4% | ?
COc1cc(C(=O)OCC(=O)NCc2ccc(F)cc2)cc(NC(=O)c2cccs2)c1OC | ? | -2% | ? | -3% | 21µM*
CCOc1ccc(N2C=Nc3ccc(OCC)cc3C2)cc1 | -21% | -1% | -34% | 5% | 4%
S=c1nc(-c2cccc(Cl)c2)[nH][nH]1 | ? | 2% | 13µM* | -27% | ?
COc1cccc(CC2(CO)CCCN(Cc3ccccc3Cl)C2)c1 (centres undefined) | 7% | 4.6µM* | -23% | -10% | -10%
CCCCN1CNC(=S)N(c2cc(C)ccc2C)C1 | 10µM* | 12% | 14µM* | ? | 0%
O=C(c1ccccc1)c1ccc(OCC(O)CNCc2ccc(Cl)cc2)cc1 (centres undefined) | -11% | ? | -24% | -4% | -6%
Cc1cc2nc(CCN(C(=S)NCC3CCCO3)C3CCCC3)[nH]c2cc1C (centres undefined) | ? | 21% | 13µM* | 73% | ?
COC(=O)c1c(N2C(=O)[C@H]3[C@@H](C2=O)[C@]2(C(=O)Nc4ccc(C)cc42)N2CCC[C@@H]32)sc(C)c1C | -3% | · | 4% | · | 8.2µM*
CCOc1ccc(C(=O)N/N=C/c2ccccc2[N+](=O)[O-])cc1 | ? | -3% | -33% | -7% | ?
Cc1nc2c(-c3ccccc3)cnn2c(N2CCOCC2)c1C | -24% | 24% | ? | -3% | ?
Cc1ccc(C)c(S(=O)(=O)ON2C(=O)c3ccccc3C2=O)c1 | 11µM* | 5.8µM* | ? | ? | 16%
C=CCc1c(C)nc(-c2ccccc2)nc1N/N=C(\C)c1ccc(N)cc1 | 25% | -21% | ? | 3% | -5%
Cc1cc(N/N=C2/CCCc3ccccc32)nc2ccccc12 | 11µM* | ? | 2µM* | -12% | ?
SMILES | VP16 counter | MCF10A rereplic | RORg inh | SW480 rerep | ELG1 DNA repair
Cc1cc(C(=O)Nc2sccc2C#N)c2ccccc2n1 | -6% | 24% | 19% | 3% | 1%
COc1ccc(CC(=O)NNC(=S)Nc2ccccc2)cc1Br | ? | -2% | 13µM* | 0% | -1%
Fc1ccc(CNc2ccc(N3CCN(Cc4ccccc4)CC3)cc2)cc1 | -2% | -1% | 17% | ? | 7.3µM*
CC1CCN(Cc2c(C(=O)N/N=C/c3ccc(C(F)(F)F)cc3)nnn2-c2nonc2N)CC1 | ? | ? | -28% | ? | -1%
CC(=NNC(=S)N1CCCCCC1)c1cccc2cccnc12 | · | 6.5µM* | · | ? | ·
O=C(CCSc1nnc(-c2ccncc2)o1)Nc1ccccc1Cl | -1% | 1% | -10% | 2% | ·
COC(=O)C1=C(C)NC(=S)NC1/C=C/c1ccccc1 (centres undefined) | 16µM* | 7% | 6.3µM* | 104%[1.84 µM] | ?
O=C(N/N=C/c1cc(Br)ccc1O)c1cccc(N2CCCC2=O)c1 | 5.6µM* | 22% | 1µM* | · | ?
COc1ccc(N2CCC(CNC(=S)Nc3c(C)cc(C)cc3C)C2)cc1 (centres undefined) | 7.1µM* | 29% | 1.4µM* | 8% | ?
CCC(CO)NCc1ccc(OCC(O)c2ccccc2)c(OC)c1 (centres undefined) | 0% | 27% | -52% | -23% | 4%
CCN(CCO)Cc1csc2ccc(Cl)cc12 | 0% | 19% | 1% | 4% | -4%
COc1ccc(OC)c2[nH]c(=O)c(CCNC(=S)NC(C)(C)C)cc12 | 11µM* | -3% | 4.5µM* | 1% | -26%
COC(=O)c1c(C)[nH]c(C(=O)OCC(=O)c2c(N)n(CC(C)C)c(=O)n(C)c2=O)c1C | · | ? | · | 16% | 16µM*
O=C(/C=C/c1ccccc1)CCN1CCOCC1 | · | ? | · | 8.2µM* | ·
O=C(N/N=C\C=C\c1ccc2c(c1)OCO2)c1ccc(F)cc1 | 5.6µM* | ? | 2.2µM* | -19% | 0%
Cc1ccc(C(C)C)c(Oc2cnccn2)c1 | 10% | -7% | -8% | -4% | 8%
O=C(c1ccc(COCC(F)(F)F)cc1)N1CCN(c2ccccn2)CC1 | ? | -5% | 20% | -11% | ?
CC(O)CNCCOc1ccccc1OCc1ccccc1 (centres undefined) | 7% | 3% | -12% | 1% | -7%
O=C(O)c1ccc(/C=N/n2cc(-c3ccccc3)[nH]c2=S)cc1 | -9% | 0% | -41% | -20% | 0%
Cc1cc(C)cc(-n2cc[nH]c2=S)c1 | 10µM* | 17% | 7.1µM* | 6% | 8%
OCCNc1nc(-c2cccnc2)nc2ccccc12 | -8% | ? | 13% | -5% | 0%
COc1cccc(/C=N/NC(=O)C(=O)NCc2ccco2)c1OC | 3% | -7% | 14% | 1% | 0%
